# Measured values taken from the supplement of paper PMC4466140.
# B1: unnamed (peptide)
# chain: RNNRPVPPPPPMRTT
# B2: unnamed (peptide)
# chain: LKHGWKPLRPIKLIS
# Biological target: AgAbp1
# Test: SPOT peptide array binding signal intensity (averaged, normalized) (arbitrary units (background-subtracted, floor 0; scale differs between SH3 domains)); higher = stronger binding of the SH3 domain to the peptide
# Method in brief: (§1)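 Peptides were synthetic 15-mers on cellulose membranes, with every cysteine replaced by serine. They were incubated overnight at 4°C with GST-SH3 domains from four yeast species at 10 μg/ml in TBS-based blocking buffer. Binding signal, the replicate-averaged normalized and background-subtracted spot intensity, is in arbitrary units that differ between domains.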
row,Binder,SPOT peptide array binding signal intensity
1,B1,9

# Biological target: AgBbc1
# Test: as above
# Method in brief: as §1
row,Binder,SPOT peptide array binding signal intensity
1,B1,519

# Biological target: AgBem1-D1
# Test: as above
# Method in brief: as §1
row,Binder,SPOT peptide array binding signal intensity
1,B1,129

# Biological target: AgBzz1-D1
# Test: as above
# Method in brief: as §1
row,Binder,SPOT peptide array binding signal intensity
1,B1,232

# Biological target: AgBzz1-D2
# Test: as above
# Method in brief: as §1
row,Binder,SPOT peptide array binding signal intensity
1,B1,117

# Biological target: AgCyk3
# Test: as above
# Method in brief: as §1
row,Binder,SPOT peptide array binding signal intensity
1,B1,15

# Biological target: AgFus1
# Test: as above
# Method in brief: as §1
row,Binder,SPOT peptide array binding signal intensity
1,B1,11

# Biological target: AgHof1
# Test: as above
# Method in brief: as §1
row,Binder,SPOT peptide array binding signal intensity
1,B1,95.5

# Biological target: AgHse1
# Test: as above
# Method in brief: as §1
row,Binder,SPOT peptide array binding signal intensity
1,B1,23

# Biological target: AgLsb1
# Test: as above
# Method in brief: as §1
row,Binder,SPOT peptide array binding signal intensity
1,B1,27

# Biological target: AgLsb4
# Test: as above
# Method in brief: as §1
row,Binder,SPOT peptide array binding signal intensity
1,B1,131

# Biological target: AgMyo5
# Test: as above
# Method in brief: as §1
row,Binder,SPOT peptide array binding signal intensity
1,B1,72.2

# Biological target: AgNbp2
# Test: as above
# Method in brief: as §1
row,Binder,SPOT peptide array binding signal intensity
1,B1,59.5

# Biological target: AgRvs167
# Test: as above
# Method in brief: as §1
row,Binder,SPOT peptide array binding signal intensity
1,B1,76.8

# Biological target: AgSho1
# Test: as above
# Method in brief: as §1
row,Binder,SPOT peptide array binding signal intensity
1,B1,5

# Biological target: AgSla1-D1-D2
# Test: as above
# Method in brief: as §1
row,Binder,SPOT peptide array binding signal intensity
1,B1,6

# Biological target: AgSla1-D3
# Test: as above
# Method in brief: as §1
row,Binder,SPOT peptide array binding signal intensity
1,B1,21.5

# Biological target: CaAbp1-D1
# Test: as above
# Method in brief: as §1
row,Binder,SPOT peptide array binding signal intensity
1,B1,53.5

# Biological target: CaAbp1-D2
# Test: as above
# Method in brief: as §1
row,Binder,SPOT peptide array binding signal intensity
1,B1,11

# Biological target: CaBbc1
# Test: as above
# Method in brief: as §1
row,Binder,SPOT peptide array binding signal intensity
1,B1,724

# Biological target: CaBem1-D1
# Test: as above
# Method in brief: as §1
row,Binder,SPOT peptide array binding signal intensity
1,B1,108

# Biological target: CaBzz1-D1
# Test: as above
# Method in brief: as §1
row,Binder,SPOT peptide array binding signal intensity
1,B1,5240

# Biological target: CaBzz1-D2
# Test: as above
# Method in brief: as §1
row,Binder,SPOT peptide array binding signal intensity
1,B1,1310

# Biological target: CaCyk3
# Test: as above
# Method in brief: as §1
row,Binder,SPOT peptide array binding signal intensity
1,B1,247

# Biological target: CaFus1
# Test: as above
# Method in brief: as §1
row,Binder,SPOT peptide array binding signal intensity
1,B1,69

# Biological target: CaHof1
# Test: as above
# Method in brief: as §1
row,Binder,SPOT peptide array binding signal intensity
1,B1,9.5

# Biological target: CaHse1
# Test: as above
# Method in brief: as §1
row,Binder,SPOT peptide array binding signal intensity
1,B1,3

# Biological target: CaLsb1
# Test: as above
# Method in brief: as §1
row,Binder,SPOT peptide array binding signal intensity
1,B1,2

# Biological target: CaLsb4
# Test: as above
# Method in brief: as §1
row,Binder,SPOT peptide array binding signal intensity
1,B1,541

# Biological target: CaMyo5
# Test: as above
# Method in brief: as §1
row,Binder,SPOT peptide array binding signal intensity
1,B1,34

# Biological target: CaNbp2
# Test: as above
# Method in brief: as §1
row,Binder,SPOT peptide array binding signal intensity
1,B1,312

# Biological target: CaRvs167
# Test: as above
# Method in brief: as §1
row,Binder,SPOT peptide array binding signal intensity
1,B1,392

# Biological target: CaRvs167-3
# Test: as above
# Method in brief: as §1
row,Binder,SPOT peptide array binding signal intensity
1,B1,1

# Biological target: CaSho1
# Test: as above
# Method in brief: as §1
row,Binder,SPOT peptide array binding signal intensity
1,B1,17

# Biological target: CaSla1-D1-D2
# Test: as above
# Method in brief: as §1
row,Binder,SPOT peptide array binding signal intensity
1,B1,1140

# Biological target: CaSla1-D3
# Test: as above
# Method in brief: as §1
row,Binder,SPOT peptide array binding signal intensity
1,B1,187

# Biological target: ScAbp1
# Test: as above
# Method in brief: as §1
row,Binder,SPOT peptide array binding signal intensity
1,B1,10.5

# Biological target: ScBbc1
# Test: as above
# Method in brief: as §1
row,Binder,SPOT peptide array binding signal intensity
1,B1,58

# Biological target: ScBem1-D1
# Test: as above
# Method in brief: as §1
row,Binder,SPOT peptide array binding signal intensity
1,B1,4

# Biological target: ScBzz1-D1
# Test: as above
# Method in brief: as §1
row,Binder,SPOT peptide array binding signal intensity
1,B1,453

# Biological target: ScBzz1-D2
# Test: as above
# Method in brief: as §1
row,Binder,SPOT peptide array binding signal intensity
1,B1,113

# Biological target: ScCyk3
# Test: as above
# Method in brief: as §1
row,Binder,SPOT peptide array binding signal intensity
1,B1,2.5

# Biological target: ScFus1
# Test: as above
# Method in brief: as §1
row,Binder,SPOT peptide array binding signal intensity
1,B1,2.5

# Biological target: ScHof1
# Test: as above
# Method in brief: as §1
row,Binder,SPOT peptide array binding signal intensity
1,B1,21

# Biological target: ScHse1
# Test: as above
# Method in brief: as §1
row,Binder,SPOT peptide array binding signal intensity
1,B1,49.5

# Biological target: ScLsb1
# Test: as above
# Method in brief: as §1
row,Binder,SPOT peptide array binding signal intensity
1,B1,27

# Biological target: ScLsb2
# Test: as above
# Method in brief: as §1
row,Binder,SPOT peptide array binding signal intensity
1,B1,13.5

# Biological target: ScLsb3
# Test: as above
# Method in brief: as §1
row,Binder,SPOT peptide array binding signal intensity
1,B1,1090

# Biological target: ScLsb4
# Test: as above
# Method in brief: as §1
row,Binder,SPOT peptide array binding signal intensity
1,B1,500

# Biological target: ScMyo3
# Test: as above
# Method in brief: as §1
row,Binder,SPOT peptide array binding signal intensity
1,B1,425

# Biological target: ScMyo5
# Test: as above
# Method in brief: as §1
row,Binder,SPOT peptide array binding signal intensity
1,B1,156

# Biological target: ScNbp2
# Test: as above
# Method in brief: as §1
row,Binder,SPOT peptide array binding signal intensity
1,B1,622

# Biological target: ScPex13
# Test: as above
# Method in brief: as §1
row,Binder,SPOT peptide array binding signal intensity
1,B1,1210

# Biological target: ScRvs167
# Test: as above
# Method in brief: as §1
row,Binder,SPOT peptide array binding signal intensity
1,B1,2320

# Biological target: ScSho1
# Test: as above
# Method in brief: as §1
row,Binder,SPOT peptide array binding signal intensity
1,B1,99

# Biological target: ScSla1-D1-D2
# Test: as above
# Method in brief: as §1
row,Binder,SPOT peptide array binding signal intensity
1,B1,1300

# Biological target: ScSla1-D3
# Test: as above
# Method in brief: as §1
row,Binder,SPOT peptide array binding signal intensity
1,B1,56.5

# Biological target: SpAbp1-D1
# Test: as above
# Method in brief: as §1
row,Binder,SPOT peptide array binding signal intensity
1,B1,15.5

# Biological target: SpBbc1
# Test: as above
# Method in brief: as §1
row,Binder,SPOT peptide array binding signal intensity
1,B1,41

# Biological target: SpBzz1-D1
# Test: as above
# Method in brief: as §1
row,Binder,SPOT peptide array binding signal intensity
1,B1,2280

# Biological target: SpBzz1-D2
# Test: as above
# Method in brief: as §1
row,Binder,SPOT peptide array binding signal intensity
1,B1,28.8
2,B2,0.5

# Biological target: SpCyk3
# Test: as above
# Method in brief: as §1
row,Binder,SPOT peptide array binding signal intensity
1,B1,23
2,B2,≤ 0

# Biological target: SpHof1
# Test: as above
# Method in brief: as §1
row,Binder,SPOT peptide array binding signal intensity
1,B1,22.8
2,B2,93

# Biological target: SpHof1-2
# Test: as above
# Method in brief: as §1
row,Binder,SPOT peptide array binding signal intensity
1,B1,24.8
2,B2,18.8

# Biological target: SpHof1-3
# Test: as above
# Method in brief: as §1
row,Binder,SPOT peptide array binding signal intensity
1,B1,98.2
2,B2,445

# Biological target: SpHse1
# Test: as above
# Method in brief: as §1
row,Binder,SPOT peptide array binding signal intensity
1,B1,52
2,B2,294

# Biological target: SpLsb1
# Test: as above
# Method in brief: as §1
row,Binder,SPOT peptide array binding signal intensity
1,B1,44.2
2,B2,≤ 0

# Biological target: SpLsb4
# Test: as above
# Method in brief: as §1
row,Binder,SPOT peptide array binding signal intensity
1,B1,1450
2,B2,161

# Biological target: SpMyo1
# Test: as above
# Method in brief: as §1
row,Binder,SPOT peptide array binding signal intensity
1,B1,662
2,B2,≤ 0

# Biological target: SpNbp2
# Test: as above
# Method in brief: as §1
row,Binder,SPOT peptide array binding signal intensity
1,B1,8.5
2,B2,246

# Biological target: SpPex13
# Test: as above
# Method in brief: as §1
row,Binder,SPOT peptide array binding signal intensity
1,B1,19.5
2,B2,8

# Biological target: SpRvs167
# Test: as above
# Method in brief: as §1
row,Binder,SPOT peptide array binding signal intensity
1,B1,1030
2,B2,7.5

# Biological target: SpSla1-D1-D2
# Test: as above
# Method in brief: as §1
row,Binder,SPOT peptide array binding signal intensity
1,B1,134
2,B2,≤ 0

# Biological target: SpSla1-D3
# Test: as above
# Method in brief: as §1
row,Binder,SPOT peptide array binding signal intensity
1,B1,7
2,B2,≤ 0
